Bioassay records as filed in PubChem BioAssay.
Only some compounds are listed: those with a hit (about 21% of all), similar ones and a draw of the others.
ELG1 DNA repair – inhibitors of ELG1-dependent DNA repair in HEK293T cells; HEK293T ELG1-luciferase reporter, luminescence, 16 h; DNA damage induced by 5-fluorouridine; Potency, µM (series often up to 46.1 µM), for the others: top-dose activity change, negative = inhibition, actives largely listed as inhibitors; AID 504467; 330,000 tested, 2.3% active; note: potency is the fitted concentration of half-maximal effect; nearly all actives have a fitted effect of over 55% in size
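Step one: seed 2,000 cells per well. Step two: pin-transfer compound or DMSO alongside 5-fluorouridine. Step three: incubate 16 hr, 37 °C, 5% CO2. Step four: add ONE-Glo, wait 30 min, read luminescence.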
Gal4-VP16 FLuc – Gal4-VP16 reporter inhibition counter-screen; Drosophila S2 Gal4-VP16 UAS-luciferase, luminescence, 20 h; Potency, µM (titrated, usually from 53.6 µM), for the others: at the top dose activity, negative = inhibition, usual class: inhibitors; 310,000 tested, 3.5% active; AID 2546;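 note: Gal4-VP16 expression switched on by copper sulfate through the metallothionein promoter; potency is the fitted concentration of half-maximal effect; nearly all actives have a fitted effect of over 50% in size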
IL-1B inflam inh – blocks inflammasome-driven IL-1 beta release; THP-1 LPS/ATP IL-1B secretion, AlphaLISA, 16 h; hits give low values; activity change, % at 57.5 µM; 360,000 tested, 4.7% active; AID 743279; in the data active = activity change below about -50%; inconclusive = mostly about -30% to -49%
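Secreted IL-1B measured by AlphaLISA bead assay after 16 h compound exposure of THP-1 cells; compounds (final up to 57.5 uM) added 1 h before LPS (250 ng/mL) and ATP (1.25 mM) stimulation; lower signal means less secretion.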
TDP1 cell noCPT – qHTS for Inhibitors of human tyrosyl-DNA phosphodiesterase 1 (TDP1): qHTS in cells in absence of CPT; DT40 Tdp1-/- hTDP1 cells, no CPT, ATP luminescence, 48 h; AID 686978, 2013; 420,000 tested, 15% active; Potency, µM (top dose mostly 46.2 µM), for the others: at the highest dose activity change, negative = growth inhibition, hits mostly inhibitors; note: potency is the fitted concentration of half-maximal effect; nearly all actives have a fitted effect of over 55% in size
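Seeded 400 DT40-hTDP1 cells/well (vehicle DMSO, no 20 nM CPT); pinned compounds; ≥48 hr at 37 °C; CellTiter-Glo luminescence as viability measure.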
TDP1 cell CPT – DT40-hTDP1 cell growth loss with CPT; chicken DT40 Tdp1-/-;hTDP1 cells + 20 nM CPT, ATP luminescence, 48 h; 420,000 tested, 12% active; Potency, µM (top dose mostly 46.2 µM), for the others: at the highest dose activity change, negative = growth inhibition, hits mostly inhibitors; note: potency is the fitted concentration of half-maximal effect; nearly all actives have a fitted effect of over 55% in size
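Cell growth measured by CellTiter-Glo luminescence after a minimum 48 h, 37 C compound exposure with 20 nM CPT in Tdp1-knockout DT40 cells stably expressing hTDP1, seeded 400/well; qHTS titration format.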
RORg inh – ROR gamma (mouse) transcription inhibition; Drosophila S2 Gal4-RORgamma UAS-luciferase reporter, 20 h; P51450; Potency, µM (highest dose often 53.6 µM), without a hit: at the top dose activity change, negative = inhibition, hits mostly inhibitors; AID 2551; 310,000 tested, 5.4% active; note: potency is the fitted concentration of half-maximal effect; nearly all actives have a fitted effect of over 60% in size
Target sequence (P51450 whole entry, looked up, the tested form may be a part): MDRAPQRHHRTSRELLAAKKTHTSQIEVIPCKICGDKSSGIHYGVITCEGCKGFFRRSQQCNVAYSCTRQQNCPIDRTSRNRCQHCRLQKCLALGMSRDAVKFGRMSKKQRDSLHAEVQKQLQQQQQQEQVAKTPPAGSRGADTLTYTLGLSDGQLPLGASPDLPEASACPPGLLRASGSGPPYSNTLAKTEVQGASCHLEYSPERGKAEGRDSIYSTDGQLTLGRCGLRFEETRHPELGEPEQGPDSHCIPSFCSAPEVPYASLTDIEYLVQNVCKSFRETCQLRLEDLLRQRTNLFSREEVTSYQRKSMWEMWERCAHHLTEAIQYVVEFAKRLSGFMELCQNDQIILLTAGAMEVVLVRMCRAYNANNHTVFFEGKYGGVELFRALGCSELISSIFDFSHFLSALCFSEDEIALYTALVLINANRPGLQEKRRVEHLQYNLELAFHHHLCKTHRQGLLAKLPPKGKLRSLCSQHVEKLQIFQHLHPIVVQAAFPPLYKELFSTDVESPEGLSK
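Schneider cells (Drosophila), stable Gal4 DBD–ROR gamma + UAS-luc; 1 hr cmpd preincubation; Cu2+ induction 700 uM final; 20 hr ambient; luminescence.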
The depositor's hits bear a star; ? = inconclusive; . = no result given; [ ] = dose if it differs, or a comment. Unless noted, calls come from the whole dose curve; as a rule, active = well fitted curve in the direction sought with a large enough effect; inconclusive = small, poorly fitted or top-dose-only effect, or another doubt; inactive = no such curve, though single readings can be large; an effect the other way counts as inactive or inconclusive. % is set by controls: 0 for no effect and ±100 for the full control effect.

SMILES	ELG1 DNA repair	Gal4-VP16 FLuc	IL-1B inflam inh	TDP1 cell noCPT	TDP1 cell CPT	RORg inh
CCCn1c(-c2ccc(F)cc2)nc2c(NCCCCN(CC)CC)nc(C)nc21	.	-5.5%	.	.	.	-17.4%
CCOc1ccc(-n2nc3ccc(NC(=O)Cc4ccccc4)cc3n2)cc1	.	.	.	3.66µM*	3.66µM*	.
CCOc1ccc2c3c(c(=O)oc2c1OCC)CCCC3	0.0%	10.7%	-52.3*	?	?	23.9%
O=C(NCc1cccc(Cl)c1)c1oc(=O)c2ccccc2c1-c1ccccc1	.	.	.	-0.8%	4.3%	.
Cc1cccc2nc(COc3ccc4ccccc4c3Br)cn12	?	?	65.5	23.1µM*	?	8.91µM*
O=C(NCc1ccccc1)c1cc(C2CCCN(S(=O)(=O)c3ccccc3)C2)on1 (stereo not drawn)	.	.	-12.7	?	?	.
CCOC(=O)C1(CCOc2ccccc2)CCN(Cc2ccc(C(=O)OC)cc2)CC1	-23.5%	-0.8%	-0.1	?	?	16.7%
COc1ccc(CN(C)C(=O)[C@H]2O[C@@H](n3cnc4c(N)ncnc43)[C@H](O)[C@@H]2O)cc1OC	.	.	2.2	6.9%	-1.7%	.
Nc1nonc1-c1nc2ccccc2n1Cc1ccccc1	-15.5%	-16.8%	?	29.1µM*	?	-24.5%
CN1C(=O)c2ccccc2C(C(=O)O)C1c1cccc(F)c1 (stereo not drawn)	2.2%	-4.1%	28.3	25.9µM*	?	-7.3%
COC(=O)CN1C(=O)C(O)(CC(=O)c2ccc(C)cc2)c2ccccc21 (stereo not drawn)	-1.3%	-4.0%	17.8	-9.6%	10.1%	-1.2%
O=C(Cn1cncn1)c1ccc(Cl)cc1	-5.9%	-7.2%	-2.6	-7.4%	-16.0%	6.3%
CCOCCn1cnc2sc(C(=O)NCCCN3CCOCC3)c(C)c2c1=O	20.1%	0.5%	-6.2	14.8%	4.4%	-9.7%
CCOC(=O)C1C(=O)C=C(c2cccs2)CC1c1ccccc1C (stereo not drawn)	?	-6.0%	1.7	?	?	31.9%
Cc1cccc(C(=O)NC2=NCCS2)c1	?	-28.8%	-13.5	-19.4%	-4.7%	11.2µM*
Cc1c(OCC(=O)C(C)(C)C)ccc2c(-c3ccccc3)cc(=O)oc12	?	-8.5%	-63.5*	16.4µM*	?	?
O=C(O)CCC(=O)Nc1ccccc1C(=O)NCCc1ccccc1	?	3.9%	14.6	-12.2%	-5.5%	-7.7%
CCC/C(=N/NC(=O)c1csc(C)c1C)c1ccc(Cl)s1	?	?	1.8	-22.8%	8.6%	15.8µM*
CSc1ccccc1NC(=S)Nc1cc(C)cc(C)c1	19.3%	14.1µM*	3.9	?	-20.8%	6.31µM*
CC1=CC(=O)C(C(C)C)=C/C1=N\OC(=O)c1cccc2nc(C)oc12	?	-5.4%	1.0	20.6µM*	?	-22.2%
CN(C)/C=N/c1nc(-c2ccc3c(c2)OCO3)cs1	?	-15.7%	-17.9	-14.3%	0.6%	17.9%
CCOc1ccc(C(C)=O)cc1COc1ccc(-c2nnco2)cc1	7.3µM*	2.3%	-21.2	-9.2%	-9.1%	-8.5%
Cc1ccc(C)c(-n2c(C)cc(/C=N/NC(=O)c3c(C)nc4cc(C)ccn34)c2C)c1	18.4µM*	14.1µM*	0.0	20.6µM*	?	?
CCN1C(=O)CSc2ccc(C(=O)NCc3ccccc3)cc21	-4.7%	-1.4%	13.3	2.6%	-26.0%	16.4%
CN(C)CCCN(C(=O)COc1ccc(Cl)cc1)c1nc2cc3c(cc2s1)OCO3	22.0%	?	-99.8*	13µM*	8.2µM*	11.2µM*
SMILES	ELG1 DNA repair	Gal4-VP16 FLuc	IL-1B inflam inh	TDP1 cell noCPT	TDP1 cell CPT	RORg inh
COc1ccc(N(C)S(=O)(=O)c2cccc(C(=O)OCC(=O)NCc3ccccc3OC)c2)cc1	-0.8%	1.7%	9.3	?	-20.1%	?
CCC1Cc2c(nc(N)c3c(N)nc(N4CCCCC4)c(C#N)c23)O1 (stereo not drawn)	?	-6.9%	.	?	0.4%	20.8%
O=c1ccc2ccccc2c2ccccc12	.	.	-115.4*	2.59µM*	2.91µM*	.
Cc1cccc(NC(=O)CNC(=O)c2ccc(-n3cncn3)c([N+](=O)[O-])c2)c1C	13.4%	.	-19.4	-8.8%	10.8%	.
Cc1ccc([C@H]2C[C@@H](O)[C@H](n3cc(-c4ccc(F)cc4)nn3)CN2Cc2cccs2)cc1	.	.	-15.5	?	?	.
CCCCCCCCN1C(=O)[C@H](CC(=O)NCCCOC)C[C@@]2(C(=O)OCC)CCCC=C12	.	.	?	11.6µM*	23.1µM*	.
CCOc1ccc2[nH]cc(S(=O)(=O)c3ccc(F)cc3)c(=O)c2c1	?	12.6µM*	29.6	9.2µM*	9.2µM*	0.2%
COc1ccccc1N1CCN(C(=O)c2ccc3c(=O)n(Cc4ccc5c(c4)OCO5)c(=O)[nH]c3c2)CC1	?	-2.9%	?	18.4µM*	16.4µM*	?
COC(=O)CC1CC2(C(=O)OC)c3[nH]c4ccccc4c3CCN2C1=O (stereo not drawn)	.	.	16.6	0.6%	-4.1%	.
O=C(Nc1nccs1)C(NS(=O)(=O)c1ccc(Br)s1)c1ccccc1 (stereo not drawn)	?	?	24.0	-1.4%	-9.8%	11.2µM*
CCOC(=O)c1cc(-c2ccc(C)cc2)n(CCC(=O)NCCCOC)c1C	-7.9%	2.3%	-4.7	-12.7%	-22.4%	7.2%
COc1ccc2[nH]cc(CCNc3ncncc3-c3c(C)noc3C)c2c1	.	6.6%	.	?	?	40.5%
CC(=O)N1CCOc2cc(S(=O)(=O)N3CCN(c4ccccc4)CC3)c(Cl)cc21	-3.6%	-3.0%	-1.1	4.4%	5.2%	21.3%
COc1ccc(NC(=O)c2cc(-c3ccc(C)o3)nc3ccccc23)cc1OC	14.6µM*	-1.6%	?	16.4µM*	18.4µM*	15.8%
Cc1cccc(C(=O)Nc2ccc(N3CCC(N4CCCCC4)CC3)c(C(=O)O)c2)c1	.	.	.	-2.0%	0.2%	.
